# A selection: hits, their analogues and other compounds. The true share with any hit is near 2.7%.
# ALOX12 inh = inhibitors of human 12S-lipoxygenase ALOX12. actives 1.1% (n = 580,000). AID 1671190. Potency, µM (titrated, usually from 108 µM), for the others: at the highest dose activity change, negative = inhibition, usual class: inhibitors. P18054. purified 12hLO, xylenol orange hydroperoxide absorbance; also: % is scaled to controls: 0 for no effect and ±100 for the full control effect
# Target sequence (P18054 whole entry, looked up): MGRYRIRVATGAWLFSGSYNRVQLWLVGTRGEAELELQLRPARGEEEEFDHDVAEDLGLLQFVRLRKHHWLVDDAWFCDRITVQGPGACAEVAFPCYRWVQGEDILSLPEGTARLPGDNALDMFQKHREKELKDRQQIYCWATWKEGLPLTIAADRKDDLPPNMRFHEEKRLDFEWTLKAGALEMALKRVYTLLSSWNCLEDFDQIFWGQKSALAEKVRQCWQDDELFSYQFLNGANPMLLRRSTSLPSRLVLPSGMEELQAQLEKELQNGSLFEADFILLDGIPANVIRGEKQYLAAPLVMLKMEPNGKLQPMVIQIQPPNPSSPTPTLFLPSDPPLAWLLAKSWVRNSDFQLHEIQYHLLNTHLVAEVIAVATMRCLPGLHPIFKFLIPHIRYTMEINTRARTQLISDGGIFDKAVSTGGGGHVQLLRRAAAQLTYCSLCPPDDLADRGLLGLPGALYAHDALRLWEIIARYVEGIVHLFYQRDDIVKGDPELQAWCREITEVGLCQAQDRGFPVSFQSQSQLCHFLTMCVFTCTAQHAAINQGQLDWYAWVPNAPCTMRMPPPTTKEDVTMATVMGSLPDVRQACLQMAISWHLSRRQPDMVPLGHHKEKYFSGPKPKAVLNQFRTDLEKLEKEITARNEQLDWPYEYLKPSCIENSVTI
#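 Hydroperoxide product was detected by ferrous iron/xylenol orange as the 573 to 405 nm absorbance ratio. Arachidonic acid at 40 uM (final) was turned over for 30 min at room temperature by 150 nM human 12hLO, pH 7.0 Hepes buffer, after 15 min compound preincubation.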
# TGFb inhibitor = blocks TGF-b signaling; Potency, µM (highest dose often 46.1 µM), for the others: top-dose activity, negative = inhibition, hits mostly inhibitors; actives 1.2% (n = 410,000); AID 588855; HepG2 CAGA-GFP TGF-b/SMAD3 reporter, GFP fluorescence, 18 h; TGF-beta stimulated, 500 pg/mL final; also: % is scaled to controls: 0 for no effect and ±100 for the full control effect; nearly all actives have a fitted effect of over 65% in size
#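 TGF-beta reporter screen: HEPG2 CAGA-GFP, 1% FBS, 500 pg/mL TGF-beta final, 18 h; per-cell GFP summed per well; curves fitted and categorized by class.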
# ATXN viability = reduces viability in counter-screen for ATXN expression inhibitors; actives 0.49% (n = 400,000); S2 cells (HEK-293 line with an ATXN2-luciferase reporter) viability, CellTiter-Fluor protease fluorescence, 24 h; Potency, µM (series often up to 56.7 µM), hits mostly cytotoxic; also: nearly all actives have a fitted effect of over 40% in size
# HepG2 tox-1 = HepG2 cytotoxicity, counter-screen for TGF-b inhibitors; HepG2 CAGA-GFP viability, ATP luminescence, 18 h; Potency, µM (top dose mostly 46.1 µM), without a hit: at the top dose activity change, negative = cytotoxicity, most hits filed as cytotoxic; actives 0.76% (n = 410,000); AID 588856
#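 HepG2 CAGA-GFP cells (1000/well, DMEM with 1% FBS) received compound, then TGF-beta at 500 pg/mL final, and were incubated 18 hours at 37 degrees C. Viability was read by CellTiter-Glo luminescence. Media-only wells were set as complete cell-killing and DMSO as no toxicity.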
# ATXN2 expr inh = reduces ATXN2 reporter expression in HEK-293 cells. HEK-293 ATXN2-luciferase reporter, luminescence, 24 h. Potency, µM (highest dose often 57 µM), for the others: at the top dose activity change, negative = inhibition, actives largely listed as inhibitors. actives 0.72% (n = 360,000). AID 1745845; also: % is scaled to controls: 0 for no effect and ±100 for the full control effect; nearly all actives have a fitted effect of over 55% in size
#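 qHTS (up to 57 uM final) was run with 24 h compound exposure of reporter cells at 37 °C. Each well was multiplexed: SteadyGlo luminescence measured ATXN2-luciferase expression after a fluorogenic Gly-Phe-AFC viability readout (25 uM final).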
# TGFb CAGA inh = TGF-b pathway inhibition, cherry-pick retest; shares compounds with TGFb inhibitor; HepG2 CAGA-GFP TGF-b reporter, GFP fluorescence, 18 h; cells stimulated with TGF-beta, 500 pg/mL; Potency, µM (doses to about 46.1 µM), for inactives: at the highest dose activity, negative = inhibition, usual class: inhibitors; actives 63% (n = 1,600); also: % is scaled to controls: 0 for no effect and ±100 for the full control effect; nearly all actives have a fitted effect of over 65% in size
# HepG2 tox-2 = HepG2 cytotoxicity, TGF-b inhibitor counterscreen; AID 720535; HepG2 CAGA-GFP viability, ATP luminescence, 18 h; cells stimulated with TGF-beta, 500 pg/mL; actives 27% (n = 1,600); shares compounds with TGFb inhibitor; Potency, µM (top dose mostly 46.1 µM), without a hit: at the highest dose activity, negative = cytotoxicity, most hits filed as inhibitors; also: % is scaled to controls: 0 for no effect and ±100 for the full control effect; nearly all actives have a fitted effect of over 70% in size
# TGFb CCL64 inh = TGF-b inhibition, CCL64 orthogonal assay. CCL64 CAGA-GFP reporter, TGF-b stimulated, GFP fluorescence, 18 h. actives 41% (n = 1,600). shares compounds with TGFb inhibitor. Potency, µM (titrated, usually from 46.1 µM), for inactives: at the highest dose activity, negative = inhibition, hits mostly inhibitors; also: nearly all actives have a fitted effect of over 65% in size
# TGFb COP inh = blocks TGF-b signaling in HepG2 COP reporter. shares compounds with TGFb inhibitor. Potency, µM (titrated, usually from 46.1 µM), without a hit: at the top dose activity, negative = inhibition, most hits filed as inhibitors. HepG2 COP-GFP TGF-b reporter, GFP fluorescence, 18 h; cells stimulated by added recombinant TGF-beta. actives 3% (n = 1,600). AID 720537; also: nearly all actives have a fitted effect of over 70% in size
# Active calls of the source: *; i = inactive; ? = inconclusive; nt = not tested or not shown; [ ] = another dose, or the depositor's remark. Calls follow the shape of the dose curve; as a rule, active = well fitted curve in the direction sought with a large enough effect; inconclusive = small, poorly fitted or top-dose-only effect, or another doubt; inactive = no such curve, though single readings can be large; an effect the other way counts as inactive or inconclusive. Potency is read from the fitted curve at half-maximal effect.
SMILES,ALOX12 inh,TGFb inhibitor,ATXN viability,HepG2 tox-1,ATXN2 expr inh,TGFb CAGA inh,HepG2 tox-2,TGFb CCL64 inh,TGFb COP inh
CCC1CCCCN1S(=O)(=O)c1ccc(NC(=O)c2nc(S(C)(=O)=O)ncc2Cl)cc1 (centres undefined),?,4.5µM*,13µM*,4µM*,16µM*,3.7µM*,6.5µM*,2.1µM*,9.2µM*
C=CCn1c(O)c(N=NC(=S)Nc2ccc(OC)cc2)c2ccccc21,5%,?,?,-30%,?,?,?,?,-12%
Cc1ccc(NC(=O)c2cc3c(s2)CCCC3)cc1S(=O)(=O)Nc1ccccc1Cl,-6%,10µM*,i,-8%,-22%,10µM*,?,?,56%
COc1cccc(CN2CCc3c(cc(C(=O)Nc4ccccc4)n3C)C2)c1,4%,nt,nt,nt,nt,nt,nt,nt,nt
COc1cc(/C=C(/C#N)c2ccc(Cl)cc2)ccc1OC(C)C,-2%,nt,nt,nt,nt,nt,nt,nt,nt
O=C(Nc1ccccc1F)C1CCN(c2nc3ccccc3o2)CC1,-18%,nt,nt,nt,nt,nt,nt,nt,nt
CCc1cccc(NC(=O)C23CC4CC(CC(C4)C2)C3)c1,59%,nt,nt,nt,nt,nt,nt,nt,nt
Cc1ccc(C(NC(=O)C2CCN(CCOc3ccc(Cl)cc3)CC2)c2ccccn2)cc1 (centres undefined),?,?,?,-67%,0%,nt,nt,nt,nt
O=C(CCC(=O)N1CCSc2ccccc21)NCc1cccc(Cl)c1,119%,?,i,-19%,-8%,?,-8%,7%,-1%
Cc1nc2ccc(C(=O)NC(C)CCCC(C)C)cc2nc1C (centres undefined),-13%,nt,nt,nt,nt,nt,nt,nt,nt
O=C(C1CC1)N(Cc1ccc2c(c1)CN(S(=O)(=O)c1ccc(F)c(F)c1)CCO2)c1ccccc1,0%,nt,nt,nt,nt,nt,nt,nt,nt
CC1CN(Cc2c(O)ccc3c(=O)c(-c4ccccc4)coc23)CC(C)O1 (centres undefined),0%,-22%,i,0%,-33%,nt,nt,nt,nt
CCOc1ccccc1CNC(=O)c1ccc(Sc2ccc(Cl)cc2)c(NC(C)=O)c1,-24%,?,i,-1%,2%,?,-26%,?,-3%
CCCCCCCCC(=O)OCC,-3%[176 µM],nt,nt,nt,nt,nt,nt,nt,nt
COc1ccc(O)c(-c2cc(-c3ccccc3Cl)[nH]n2)c1,-29%,7.9µM*,?,-63%,-6%,18µM*,?,26µM*,30%
Nc1cc2[nH]c(=O)c3ccccc3c2cc1Br,-7%,0.32µM*,i,-21%,1%,?,1.5µM*,7%,59%
COc1ccccc1NS(=O)(=O)c1cc(NC(=O)Nc2ccccc2)ccc1N1CCCCC1,-14%,11µM*,i,-5%,10%,7.3µM*,-17%,?,-2%
COC(=O)CCn1nnc(-c2cccs2)n1,-12%,12%,i,5%,2%,nt,nt,nt,nt
CSC1=N/C(=C\c2cc(C)ccc2C)C(=O)S1,-18%,nt,nt,nt,nt,nt,nt,nt,nt
CC(C)CCCCCCCCCCCCC(=O)NCC(=O)NC1C(C)OC(Nc2ncnc3nc[nH]c23)C(O)C1O (centres undefined),-18%,0.35µM*,?,-25%,?,1µM*,?,0.52µM*,-29%
COc1ccc2[nH]c3c(c2c1)CCN1C(=O)C(CC(=O)NCC24CC5CC(CC(C5)C2)C4)C[C@H](C(=O)N2CCOCC2)[C@@]31CCC1CCCC1 (some centres undefined),?,11µM*,i,12%,8%,4.6µM*,-22%,5.8µM*,19%
COc1ccccc1-c1nc(C#N)c(NCc2ccccc2Cl)o1,-1%,nt,nt,nt,nt,nt,nt,nt,nt
Cc1ccc(CN2CCCC(c3nc(-c4cccnc4)no3)CCNC(=O)CC2)o1 (centres undefined),-2%,nt,nt,nt,nt,nt,nt,nt,nt
Oc1ccc(C[C@H]2CN([C@@H](Cc3ccc(O)cc3)CN3CCC[C@@H]3CN3C(=S)NC[C@@H]3Cc3ccccc3)C(=S)N2CC2CCCCCC2)cc1,?,10µM*,8.9µM*,-45%,10µM*,23µM*,?,8.2µM*,67%
Oc1ccc(C[C@H]2CNC(=S)N2CC2CCCN2C[C@H](Cc2ccccc2)N2C[C@H](Cc3ccc(O)cc3)N(CC3CCCCCC3)C2=S)cc1 (some centres undefined),11µM*,10µM*,?,-82%,?,21µM*,?,8.2µM*,82%
NC(=O)c1ccsc1NC(=O)c1ccc(S(=O)(=O)N2CCCc3ccccc32)cc1,-12%,11µM*,?,-16%,?,5.2µM*,?,16µM*,-1%
Oc1ccc(C[C@H]2CNC(=S)N2CC2CCCN2C[C@H](Cc2ccc(O)cc2)N2C[C@H](Cc3ccc(O)cc3)N(CC3CCCCC3)C2=S)cc1 (some centres undefined),?,10µM*,?,-23%,0%,5.2µM*,12µM*,5.8µM*,?
C=CCNC(=O)/C(C#N)=C\c1cc(Cl)c(O)c(OCC)c1,4%,10%,i,8%,0%,nt,nt,nt,nt
COc1cccc(/C=N/Nc2ccc([N+](=O)[O-])cn2)c1O,4%,0.79µM*,?,i,8.9µM*,1.6µM*,?,?,23%
